Source: PubChem BioAssay (Tox21)
Where “and” joins values, the source holds several entries; their conditions need not be identical. Identical values can stand only once. Results filed as inconclusive are left out. Where a structure was tested more than once in an assay, its records may differ in their call. Calls of active or inactive are those of the source. Unless noted, calls come from the whole dose curve; as a rule, active = well fitted curve in the direction sought with a large enough effect in the repeat runs; inconclusive = weak or mixed curves; inactive = no such curve, though single readings can be large; an effect the other way counts as inactive or inconclusive.

What was measured:
[1] = biological target: Progesterone receptor (Homo sapiens) (UniProt P06401); experiment: qHTS assay to identify small molecule agonists of the progesterone receptor (PR) signaling pathway (AID 1346784; calls by dose curve; note: nearly all actives have a fitted effect of over 30% in size)
Summary of the method: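 Beta-lactamase reporter read-out: after 16 hr compound treatment at 37C and a further 2 hr at room temperature with LiveBLAzer B/G FRET substrate, fluorescence was measured in PR-UAS-bla HEK 293T cells grown in 2% charcoal-stripped serum.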

[2] = biological target: Progesterone receptor (Homo sapiens) (UniProt P06401); experiment: qHTS assay to identify small molecule antagonists of the progesterone receptor (PR) signaling pathway (AID 1346795; active = well fitted inhibition curve with a large enough effect in the signal ratio in the repeat runs, not every such curve was filed as active; the % refers to the signal ratio; note: potency is the fitted concentration of half-maximal effect)
Summary of the method: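 Read-out is fluorescence from the LiveBLAzer B/G FRET substrate, cleaved by a UAS-controlled beta-lactamase in PR-UAS-bla HEK293T cells after 16 hr exposure to compound plus 1 nM promegestone (final), followed by 2 hr at room temperature.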

[3] = qHTS assay to identify small molecule antagonists of the progesterone receptor (PR) signaling pathway - cell viability counter screen (AID 1346798);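 note: HEK293T PR-UAS-bla cells stimulated with the agonist R5020; series mostly up to about 92 µM; nearly all actives have a fitted effect of over 50% in size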
Summary of the method: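 HEK293T PR-UAS-bla, 2% charcoal-stripped FBS; 4 hr pre-plate; cpd + R5020, 16 h 37C; LiveBLAzer read first; then CellTiter-Glo 30 min RT, luminescence.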

[4] = qHTS assay to identify small molecule agonists of the progesterone receptor (PR) signaling pathway - cell viability counter screen (AID 1346799; calls by dose curve; note: nearly all actives have a fitted effect of over 45% in size)
Summary of the method: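 Luminescence from CellTiter-Glo, added after the beta-lactamase FRET read in the same wells, gave cytotoxicity in PR-UAS-bla HEK293T cells treated with compounds for 16 hr at 37C.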

[5] = qHTS assay to identify small molecule antagonists of the TGF-beta/Smad signaling pathway - cell viability counter screen (AID 1346824); note: nearly all actives have a fitted effect of over 50% in size
Summary of the method: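 Cytotoxicity counter-screen run in the same wells as the beta-lactamase Smad reporter read: CellTiter-Glo luminescence after 30 min at room temperature. HEK 293T SBE-bla cells had 5 hr compound exposure at 37 C with TGF-beta1 (0.25 ng/mL stock).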

[6] = qHTS assay to identify small molecule agonists of the TGF-beta/Smad signaling pathway - cell viability counter screen (AID 1346829); note: top concentration of the series differs between compounds; nearly all actives have a fitted effect of over 45% in size
Summary of the method: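 Same-well cytotoxicity: CellTiter-Glo added after the 2 hr room-temperature beta-lactamase substrate step, luminescence measured 30 min later; cells had 5 hr of compound at 37 C.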

[7] = qHTS assay to identify small molecule agonists of the TGF-beta/Smad signaling pathway (AID 1346859; active = well fitted activation curve with a large enough effect in the signal ratio in the repeat runs, not every such curve was filed as active; the % refers to the signal ratio; note: series mostly up to about 77 µM)
Summary of the method: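 SBE-bla HEK 293T, 4,000 cells/well, plated o/n; cpd in DMSO, 5 hr, 37 C/5% CO2; B/G FRET substrate 2 hr RT; ex 405, em 460/530 nm.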

[8] = Human pregnane X receptor (PXR) small molecule agonists, qHTS cell viability counter screen (AID 1346977); note: nearly all actives have a fitted effect of over 50% in size
Summary of the method: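 PXR-Luc HepG2, 2,000 cells/well, 5% charcoal-stripped FBS; 5hr settle; cpd 24hr, 37C/5% CO2; CellTiter-Fluor at 23hr, read 1hr later (fluorescence).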

[9] = Caspase-3/7 induction in HepG2 cells by small molecules, qHTS assay (AID 1346978); note: nearly all actives have a fitted effect of over 15% in size
Summary of the method: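 Caspase-3/7 induction was measured by Caspase-Glo 3/7 luminescence (30 min, room temperature) after a 17 hr compound exposure of wild-type HepG2 cells seeded at 2,000 per well and pre-incubated 5 hr.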

[10] = Caspase-3/7 induction in CHO-K1 cells by small molecules, qHTS cell viability counter screen (AID 1346979); note: nearly all actives have a fitted effect of over 35% in size
Summary of the method: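 Cells (CHO-K1, wild type) are plated at 1,500 per well and incubated 5hr. Test compounds in DMSO are then pinned in, followed by 16hr at 37C and 5% CO2. Viability is read by CellTiter-Fluor fluorescence after 1hr.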

[11] = Caspase-3/7 induction in CHO-K1 cells by small molecules, qHTS assay (AID 1346980); note: nearly all actives have a fitted effect of over 15% in size
Summary of the method: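 Luminescent Caspase-Glo 3/7 read (30min, room temperature) quantified apoptosis induction. Cells were wild-type CHO-K1, treated with compound for 17hr at 37 C and 5% CO2.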

[12] = Caspase-3/7 induction in HepG2 cells by small molecules, qHTS cell viability counter screen (AID 1346981); note: series mostly up to about 92 µM; nearly all actives have a fitted effect of over 30% in size
Summary of the method: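 Wild-type HepG2 cells (2,000/well) were allowed to settle for 5 hr at 37 C, 5% CO2, then dosed with compounds in DMSO by pin transfer. After 16 hr at 37 C, CellTiter-Fluor was added and fluorescence read 1 hr later.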

[13] = biological target: Nuclear receptor subfamily 1 group I member 2 (Homo sapiens) (UniProt O75469); experiment: Human pregnane X receptor (PXR) small molecule agonists, qHTS assay (AID 1346982); note: nearly all actives have a fitted effect of over 35% in size; note: potency is the fitted concentration of half-maximal effect
Summary of the method: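 PXR-Luc HepG2 cells (CYP3A4 promoter-driven luciferase) were seeded in medium with 5% charcoal-stripped FBS, left 5 hr at 37 C, then exposed to compounds in DMSO for 24 hr. Luminescence was read after ONE-Glo addition.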

[14] = biological target: Nuclear receptor subfamily 1 group I member 2 (Rattus norvegicus) (UniProt Q9R1A7); experiment: Rat pregnane X receptor (rPXR) activation by small molecules, qHTS assay (AID 1346983); details: rPXR luciferase reporter cells, One-Glo luminescence, 24 h; max activation: stronger effect = higher value; note: nearly all actives have a fitted effect of over 20% in size
Summary of the method: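 Luminescent readout (One-Glo luciferase, 30 min room temperature) followed 24 hr compound treatment at 37 C of rPXR cells plated 2,000 per well and preincubated 5hr; qHTS format with compounds delivered in DMSO.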

[15] = biological target: Nuclear receptor subfamily 1 group I member 2 (Homo sapiens) (UniProt O75469); experiment: Human pregnane X receptor (PXR) activation by small molecules, qHTS assay (AID 1346985); note: nearly all actives have a fitted effect of over 40% in size; note: potency is the fitted concentration of half-maximal effect
Summary of the method: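 DPX-2 cells (HepG2 co-transfected with a PXR response element and a CYP3A4-promoter luciferase construct) were seeded at 2,000 per well, rested 5 hr at 37C, then exposed to DMSO-dissolved compounds for 24 hr. Activation was read as luciferase luminescence.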

[16] = biological target: Cytochrome P450 2D6 (Homo sapiens) (UniProt P10635); experiment: Cytochrome P450 Family 2 Subfamily D Member 6 (CYP2D6) small molecule antagonists: luciferase reporter qHTS assay (AID 1671196); note: nearly all actives have a fitted effect of over 50% in size; note: potency is the fitted concentration of half-maximal effect
Summary of the method: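 CYP2D6 enzyme–substrate mix was held with compound for 10 min at room temperature, then NADPH regeneration solution was added and the reaction ran 1 h at room temperature. Luciferin product was detected by luminescence after 20 min with detection reagent.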

[17] = biological target: Cytochrome P450 2C19 (Homo sapiens) (UniProt P33261); experiment: Cytochrome P450 Family 2 Subfamily C Member 19 (CYP2C19) small molecule antagonists: luciferase reporter qHTS assay (AID 1671197); note: nearly all actives have a fitted effect of over 65% in size; note: potency is the fitted concentration of half-maximal effect
Summary of the method: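 Quantitative high-throughput screen of the Tox21 library using CYP2C19 with proluciferin substrate. Reaction: NADPH regeneration, 37C, 1 h, after 10 min compound preincubation at room temperature. Readout: luminescence.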

[18] = biological target: Cytochrome P450 2C9 (Homo sapiens) (UniProt P11712); experiment: Cytochrome P450 Family 2 Subfamily C Member 9 (CYP2C9) small molecule antagonists: luciferase reporter qHTS assay (AID 1671198); note: nearly all actives have a fitted effect of over 50% in size; note: potency is the fitted concentration of half-maximal effect
Summary of the method: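 Enzyme-substrate mix preincubated with compound 10 min at room temperature; reaction started with NADPH regeneration solution, 1 h 37C. Luminescent luciferin product read after 20 min detection reagent.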

[19] = biological target: Thyrotropin-releasing hormone receptor (Homo sapiens) (UniProt P34981); experiment: qHTS assay to identify small molecule antagonists of the thyrotropin-releasing hormone receptor (TRHR) signaling pathway (AID 1346877; active = well fitted inhibition curve with a large enough effect in the repeat runs, not every such curve was filed as active; note: series mostly up to about 51 µM)
Summary of the method: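 TRHR-expressing HEK293 cells were seeded, cultured 18 h at 37 °C, then loaded with calcium dye for 2 h. Compounds were pre-incubated 5 min at room temperature before 1 nM TRH (final) was added, and kinetic fluorescence was recorded for 3 min.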

[20] = biological target: Thyrotropin-releasing hormone receptor (Homo sapiens) (UniProt P34981); experiment: qHTS assay to identify small molecule agonists of the thyrotropin-releasing hormone receptor (TRHR) signaling pathway (AID 1346891; calls by dose curve; note: series mostly up to about 58 µM)
Summary of the method: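 Intracellular calcium rise, read as fluorescence every second for 3 min, served as the agonist signal in dye-loaded HEK293 cells expressing TRHR; each compound ran at 15 concentrations in triplicate.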
% is set by controls: 0 for no effect and ±100 for the full control effect.

Chain of Cytochrome P450 2C9 (Homo sapiens) (P11712 whole entry, looked up): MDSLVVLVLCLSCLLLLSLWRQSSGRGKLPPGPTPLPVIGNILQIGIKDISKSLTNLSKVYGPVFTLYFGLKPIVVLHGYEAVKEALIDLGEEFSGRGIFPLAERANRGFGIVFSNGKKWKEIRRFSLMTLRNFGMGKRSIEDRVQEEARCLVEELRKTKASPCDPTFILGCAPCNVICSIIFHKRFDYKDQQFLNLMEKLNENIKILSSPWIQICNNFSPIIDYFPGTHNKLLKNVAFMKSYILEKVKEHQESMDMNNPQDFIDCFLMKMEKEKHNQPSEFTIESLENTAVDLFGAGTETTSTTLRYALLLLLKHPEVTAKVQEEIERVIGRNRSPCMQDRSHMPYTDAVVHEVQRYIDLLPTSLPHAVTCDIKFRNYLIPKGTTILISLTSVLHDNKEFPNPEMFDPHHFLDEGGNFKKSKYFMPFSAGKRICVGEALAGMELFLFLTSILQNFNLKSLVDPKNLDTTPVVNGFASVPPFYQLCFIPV
Chain of Cytochrome P450 2D6 (Homo sapiens) (P10635 whole entry, looked up): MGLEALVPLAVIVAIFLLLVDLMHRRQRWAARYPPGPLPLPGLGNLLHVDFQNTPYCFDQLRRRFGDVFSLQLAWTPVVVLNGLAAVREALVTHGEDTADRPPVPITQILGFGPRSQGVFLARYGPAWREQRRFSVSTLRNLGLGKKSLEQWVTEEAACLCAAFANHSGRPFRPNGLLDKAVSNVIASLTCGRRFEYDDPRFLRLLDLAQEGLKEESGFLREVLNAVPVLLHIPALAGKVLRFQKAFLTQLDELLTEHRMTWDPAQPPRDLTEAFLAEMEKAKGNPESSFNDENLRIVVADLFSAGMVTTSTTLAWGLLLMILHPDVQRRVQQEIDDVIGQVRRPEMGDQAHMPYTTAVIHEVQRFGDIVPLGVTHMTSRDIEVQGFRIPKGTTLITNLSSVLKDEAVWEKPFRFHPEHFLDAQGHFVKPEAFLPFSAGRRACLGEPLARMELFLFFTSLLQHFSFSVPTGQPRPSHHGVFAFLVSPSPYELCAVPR
Chain of Nuclear receptor subfamily 1 group I member 2 (Rattus norvegicus) (Q9R1A7 whole entry, looked up): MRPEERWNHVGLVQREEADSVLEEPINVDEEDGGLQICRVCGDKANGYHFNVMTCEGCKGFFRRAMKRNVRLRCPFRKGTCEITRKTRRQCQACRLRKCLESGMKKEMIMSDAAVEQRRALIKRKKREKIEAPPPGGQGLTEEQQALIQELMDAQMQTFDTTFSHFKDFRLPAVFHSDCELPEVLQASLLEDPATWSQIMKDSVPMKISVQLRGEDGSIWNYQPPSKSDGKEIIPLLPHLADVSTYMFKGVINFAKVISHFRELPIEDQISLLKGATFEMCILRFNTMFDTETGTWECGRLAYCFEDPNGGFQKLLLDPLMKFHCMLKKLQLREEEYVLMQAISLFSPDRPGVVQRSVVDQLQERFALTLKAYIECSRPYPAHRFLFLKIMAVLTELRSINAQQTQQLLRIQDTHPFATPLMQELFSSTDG
Chain of Progesterone receptor (Homo sapiens) (P06401 whole entry, looked up): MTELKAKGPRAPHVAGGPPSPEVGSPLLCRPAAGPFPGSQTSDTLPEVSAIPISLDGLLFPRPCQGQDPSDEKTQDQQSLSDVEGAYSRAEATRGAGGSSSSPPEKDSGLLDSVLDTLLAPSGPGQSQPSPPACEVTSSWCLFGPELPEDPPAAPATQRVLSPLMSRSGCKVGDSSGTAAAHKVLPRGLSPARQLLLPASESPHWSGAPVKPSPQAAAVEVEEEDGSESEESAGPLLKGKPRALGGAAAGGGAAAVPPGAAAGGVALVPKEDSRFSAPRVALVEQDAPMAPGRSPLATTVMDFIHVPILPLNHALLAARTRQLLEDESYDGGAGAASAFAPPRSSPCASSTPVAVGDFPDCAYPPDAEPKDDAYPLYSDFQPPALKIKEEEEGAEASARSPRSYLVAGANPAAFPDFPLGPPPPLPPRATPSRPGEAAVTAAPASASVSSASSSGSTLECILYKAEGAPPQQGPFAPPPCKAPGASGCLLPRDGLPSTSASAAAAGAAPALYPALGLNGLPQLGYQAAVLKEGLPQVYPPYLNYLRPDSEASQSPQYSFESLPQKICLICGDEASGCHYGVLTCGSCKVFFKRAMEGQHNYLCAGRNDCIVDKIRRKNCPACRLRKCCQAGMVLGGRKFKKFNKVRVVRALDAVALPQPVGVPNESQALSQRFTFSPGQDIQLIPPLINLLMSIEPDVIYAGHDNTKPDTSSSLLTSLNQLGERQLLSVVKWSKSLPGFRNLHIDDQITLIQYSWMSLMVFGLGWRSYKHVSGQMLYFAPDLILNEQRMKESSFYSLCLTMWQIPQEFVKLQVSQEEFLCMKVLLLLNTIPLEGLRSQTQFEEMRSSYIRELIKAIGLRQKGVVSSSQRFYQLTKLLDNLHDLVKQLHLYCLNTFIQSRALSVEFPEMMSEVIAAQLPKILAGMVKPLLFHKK
Chain of Cytochrome P450 2C19 (Homo sapiens) (P33261 whole entry, looked up): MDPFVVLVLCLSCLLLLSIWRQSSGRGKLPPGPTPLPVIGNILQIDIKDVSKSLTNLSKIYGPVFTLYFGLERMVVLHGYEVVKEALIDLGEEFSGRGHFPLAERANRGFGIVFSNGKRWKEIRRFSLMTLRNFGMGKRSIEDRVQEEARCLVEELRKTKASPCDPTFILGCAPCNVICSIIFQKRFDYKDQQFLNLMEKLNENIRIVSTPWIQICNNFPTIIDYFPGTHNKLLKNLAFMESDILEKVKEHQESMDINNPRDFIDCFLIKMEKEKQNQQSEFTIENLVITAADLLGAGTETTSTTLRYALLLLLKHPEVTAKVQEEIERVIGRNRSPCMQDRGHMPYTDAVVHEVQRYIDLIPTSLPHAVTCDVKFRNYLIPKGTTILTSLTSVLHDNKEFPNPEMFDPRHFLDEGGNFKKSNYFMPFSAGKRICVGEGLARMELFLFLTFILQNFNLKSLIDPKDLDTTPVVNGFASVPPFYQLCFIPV
Chain of Thyrotropin-releasing hormone receptor (Homo sapiens) (P34981 whole entry, looked up): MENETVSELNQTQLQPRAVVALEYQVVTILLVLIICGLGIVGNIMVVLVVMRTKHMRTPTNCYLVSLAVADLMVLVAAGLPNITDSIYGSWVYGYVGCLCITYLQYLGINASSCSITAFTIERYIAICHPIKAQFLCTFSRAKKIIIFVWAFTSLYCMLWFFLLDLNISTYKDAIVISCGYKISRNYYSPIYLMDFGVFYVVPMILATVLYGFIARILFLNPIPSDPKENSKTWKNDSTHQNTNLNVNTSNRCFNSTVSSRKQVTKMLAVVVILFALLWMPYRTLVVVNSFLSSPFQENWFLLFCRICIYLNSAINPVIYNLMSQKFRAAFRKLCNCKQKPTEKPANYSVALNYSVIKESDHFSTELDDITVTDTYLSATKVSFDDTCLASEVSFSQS
Chain of Nuclear receptor subfamily 1 group I member 2 (Homo sapiens) (O75469 whole entry, looked up): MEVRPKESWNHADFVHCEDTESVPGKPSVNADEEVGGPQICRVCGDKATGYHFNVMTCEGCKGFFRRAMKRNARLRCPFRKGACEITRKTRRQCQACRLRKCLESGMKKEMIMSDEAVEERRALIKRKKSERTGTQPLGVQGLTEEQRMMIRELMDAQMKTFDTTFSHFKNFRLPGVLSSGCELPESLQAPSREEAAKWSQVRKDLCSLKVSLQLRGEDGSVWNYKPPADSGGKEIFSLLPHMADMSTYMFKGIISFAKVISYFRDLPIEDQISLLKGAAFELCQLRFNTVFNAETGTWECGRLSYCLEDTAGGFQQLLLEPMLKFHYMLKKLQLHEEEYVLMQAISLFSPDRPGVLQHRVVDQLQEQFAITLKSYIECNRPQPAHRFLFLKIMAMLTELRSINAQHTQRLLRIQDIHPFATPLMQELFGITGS

Cc1ccc(O)c(-n2nc3ccccc3n2)c1
inactive: Potency [1] | Potency [3] | Potency [4] | Potency [5] | Potency [6] | outcome [7] | Potency [8] | Potency [9] | Potency [10] | outcome [11] | Potency [12] | max activation [14] -1.88%
active: Potency [2] 48.6 µM | Potency [13] 27.1 µM and 27.3 µM and 23.7 µM | Potency [15] 14.1 µM | Potency [16] 31.5 µM and 35.6 µM and 30.9 µM | Potency [17] 7.05 µM and 10 µM | Potency [18] 8.87 µM and 7.1 µM and 8.71 µM

CCOC(=O)C(C)(C)Oc1ccc(Cl)cc1
inactive: Potency [2] | Potency [3] | Potency [4] | Potency [5] | Potency [6] | outcome [7] | outcome [19] | Potency [20] | Potency [8] | Potency [9] | Potency [10] | outcome [11] | Potency [12] | Potency [13]

NC(N)=NC(N)=NCCc1ccccc1
active: Potency [16] 5 µM and 10 µM and 8.71 µM
inactive: Potency [1] | Potency [2] | Potency [5] | Potency [6] | outcome [7] | Potency [9] | Potency [10] | outcome [11] | Potency [12] | Potency [13] | max activation [14] -11.7% and -9.14% | Potency [15] | Potency [17]

Cc1cccc(C)c1O
inactive: Potency [2] | Potency [3] | Potency [4] | Potency [5] | Potency [6] | outcome [7] | outcome [19] | Potency [20] | Potency [8] | Potency [9] | Potency [10] | outcome [11] | Potency [12] | Potency [13] | Potency [16]
72.1 µM (active) and inactive: Potency [17]

COc1ccc(O)cc1
27.2 µM (active) and inactive: Potency [16]
inactive: Potency [2] | Potency [3] | Potency [4] | Potency [5] | Potency [6] | outcome [7] | outcome [19] | Potency [20] | Potency [8] | Potency [9] | Potency [10] | outcome [11] | Potency [12] | Potency [13] | max activation [14] -2.37% | Potency [15] | Potency [18]
34.3 µM (active) and inactive: Potency [17]

CCCCOC(=O)CCCCCCCCC(=O)OCCCC
inactive: Potency [1] | Potency [2] | Potency [3] | Potency [4] | Potency [5] | Potency [6] | outcome [7] | Potency [8] | Potency [9] | Potency [10] | outcome [11] | Potency [12] | Potency [13] | Potency [16] | Potency [17]
active: Potency [18] 28.3 µM

C=CCOC(=O)CC(C)C
inactive: Potency [2] | Potency [3] | Potency [4] | Potency [5] | Potency [6] | outcome [7] | outcome [19] | Potency [20] | Potency [8] | Potency [9] | Potency [10] | outcome [11] | Potency [12] | Potency [13] | Potency [16] | Potency [17] | Potency [18]
